# Screening results: PubChem, National Center for Advancing Translational Sciences (NCATS)
# GLA inh pH 4.5: inhibitors of human alpha-galactosidase A at pH 4.5 | P06280 | purified enzyme, 4-MU-alpha-Gal fluorescence, pH 4.5 | activity change, negative = inhibition, % at 105 µM | 230,000 tested, under 10 active
# HttQ103 aggreg: reduces HttQ103-GFP aggregates in PC12 cells | PC12 HttQ103-GFP aggregates, Acumen cytometry, 40 h | Potency, µM (doses to about 46.1 µM), most hits filed as inhibitors | 220,000 compounds, 1.1% hits; also: nearly all actives have a fitted effect of over 60% in size
#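 Huntingtin Q103 exon 1–GFP aggregates in induced PC12 cells (100 nM tebufenozide) were quantified by cytometry from lysates, with compounds dosed in titration.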
# PKM2 act: activators of human pyruvate kinase M2. Potency, µM (top dose mostly 57.5 µM), hits mostly activators. P14618. AID 1631. 260,000 compounds, 0.34% hits. purified PKM2, Kinase-Glo ATP luminescence, activation; response scale: 0% is enzyme alone, no compound; also: nearly all actives have a fitted effect of over 55% in size
# Target sequence (P14618 whole entry, looked up): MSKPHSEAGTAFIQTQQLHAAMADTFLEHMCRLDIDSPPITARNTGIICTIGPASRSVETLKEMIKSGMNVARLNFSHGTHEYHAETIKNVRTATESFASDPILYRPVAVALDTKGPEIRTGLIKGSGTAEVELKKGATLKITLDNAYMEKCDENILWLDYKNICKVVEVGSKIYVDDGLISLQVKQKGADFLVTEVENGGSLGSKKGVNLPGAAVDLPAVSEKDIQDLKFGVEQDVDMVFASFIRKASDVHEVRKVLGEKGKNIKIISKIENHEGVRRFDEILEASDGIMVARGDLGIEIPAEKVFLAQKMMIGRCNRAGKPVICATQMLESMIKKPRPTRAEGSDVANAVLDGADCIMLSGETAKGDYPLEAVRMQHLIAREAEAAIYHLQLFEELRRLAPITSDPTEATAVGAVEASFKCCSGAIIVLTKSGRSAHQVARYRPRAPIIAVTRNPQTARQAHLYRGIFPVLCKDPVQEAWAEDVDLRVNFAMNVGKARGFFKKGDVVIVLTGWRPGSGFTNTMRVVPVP
#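 ATP formation by purified human PK-M2, quantified via coupled luciferase luminescence after 1 h at room temperature with 0.1 mM ADP and 0.5 mM PEP final.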
# HTT cytoprotect: cytoprotection in Huntington HTT-Q103 PC12 cell model; PC12 HTT-Q103 induced, cytoprotection, ATP luminescence, 40 h; Potency, µM (highest dose often 56.4 µM), hits mostly activators; 230,000 compounds, 0.14% hits; AID 1471; also: nearly all actives have a fitted effect of over 45% in size
#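 Rat PC12, Q103 Htt exon1-GFP fusion, ecdysone promoter; tebufenozide inducer 100 nM final; compound titration; qHTS, 1500 cells/well; ATPlite luminescent read.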
# aGal spleen mod: alpha-galactosidase A (human) modulation. P06280. 240,000 compounds, 0.008% hits. AID 2107. Potency, µM (doses to about 80 µM), most hits filed as inhibitors. human spleen homogenate, 4MU-alpha-Gal fluorescence, 40 min
#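 Inhibition or activation of alpha-galactosidase in human spleen homogenate is scored by 4-MU fluorescence after 40 min at 37C, pH 5.0, with 1 mM substrate. AC50s come from concentration-response fitted to the Hill equation.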
# Hits are given with their value; n = inactive; u = inconclusive; x = no result shown; [ ] = dose if it differs, or a comment. This is a sample that favours compounds with a hit; in the whole collection about 1.2% have one here. Calls follow the shape of the dose curve; as a rule, active = well fitted curve in the direction sought with a large enough effect; inconclusive = small, poorly fitted or top-dose-only effect, or another doubt; inactive = no such curve, though single readings can be large; an effect the other way counts as inactive or inconclusive.
SMILES,GLA inh pH 4.5,HttQ103 aggreg,PKM2 act,HTT cytoprotect,aGal spleen mod
COC(=O)CC1c2ccccc2C(Cc2ccc3c(c2)OCO3)=C(C)N1C(=O)OC (configuration not stated),n,x,n[11.5 µM],n,n
CN(Cc1ccccc1)c1ncnc2ccc(Br)cc12,n,0.355µM,n,n,n
Cc1cc(C(=O)CN2C(=O)NC3(CCCc4sccc43)C2=O)c(C)n1-c1ccccc1 (configuration not stated),n,22.4µM,n,x,n
c1ccc2c(c1)OCC(c1csc3ncnc(N4CCCC4)c13)O2 (configuration not stated),n,18µM,n,n,n
Cc1oc(-c2cccc(F)c2)nc1CN1CCCCC1CCn1cccn1 (configuration not stated),n,n[9.22 µM],n,n[10 µM],n
CC(C)n1c(SCC(=O)Nc2nc3c(s2)CCCC3)nc2c1c(=O)n(C)c(=O)n2C,n,13µM,n,n[10 µM],n
CC(C)CCn1c(N)c(S(=O)(=O)c2cccs2)c2nc3ccccc3nc21,u,11µM,n,n[0.074 µM],u
CN1[C@H](Cc2ccccc2)C=C[C@]1(C)C(=O)NCC1CC1,n,x,n,n,n
Cn1cccc1C(=O)N1CCC[C@@]2(CCN(c3ccccc3)C2)C1,x,x,x,u,n
N#Cc1cccc(-c2cncnc2NCc2ccccc2)c1,x,x,x,n,n
Cc1nnc2sc(SCc3ccccc3Cl)nn2c1=O,n,n,7.08µM,n,n
COC(=O)CN(c1ccc(C)cc1)S(=O)(=O)c1ccc2c(c1)n(C)c(=O)c(=O)n2C,n,n,16µM,n,n
CCOC(=O)c1c(NC(=O)Cn2nnc(-c3ccc(Cl)cc3)n2)sc(C)c1C,n,n,n,n,n
CCc1sc(C(C2C(=O)CC(C)(C)CC2=O)C2C(=O)CC(C)(C)CC2=O)cc1[N+](=O)[O-],n,n[9.22 µM],22.4µM,n[10 µM],n
O=C(/C(=C/c1ccc(Cl)cc1)c1nc2ccccc2[nH]1)c1cccs1,n,5µM,n,n,n
O=C(/C=C/c1ccccc1)c1ccccc1,x,n,n,x,n
O=C(O)CCC(=O)OC[C@@H](NC(=O)C(Cl)Cl)C(O)c1ccc([N+](=O)[O-])cc1 (some centres not stated),n,x,x,u,n
CC[C@H](C)[C@H](NC(=O)[C@H](CO)NC(=O)[C@H](C)NC(=O)[C@H](C)NC(=O)[C@H](CCC(N)=O)NC(=O)[C@H](CCCCN)NC(=O)[C@H](CCCN=C(N)N)NC(=O)[C@@H](N)CS)C(=O)N[C@@H](CCCCN)C(=O)N[C@H](C(=O)N[C@@H](C)C(=O)N[C@H](C(=O)N[C@@H](CO)C(=O)O)C(C)C)C(C)C,x,x,x,x,n
Cc1ccccc1-c1cc2c(nn1)-c1ccccc1C2=O,n,25.1µM,n,n,n
O=C(CSc1nnc(-c2ccncc2)n1Cc1ccco1)OC1CCCCC1,n,n,n,n,n
CC(NC(=O)CCl)c1ccc(Cl)c(Cl)c1 (configuration not stated),n,22.4µM,n,n,n
CC(=O)NCCc1ccc(O)c(O)c1,n,x,x,n[1.9 µM],n
CN(C)CCCCl,x,x,x,n,n
Cc1ccc([N+](=O)[O-])cc1S(=O)(=O)N(C(=O)c1ccncc1)c1ccc2oc3c(c2c1)CCCC3,n,18µM,n,n[10 µM],n
CCOC(=O)OCC1OC(C#Cc2ccccc2)C=CC1Oc1cccc(N(C)C)c1 (configuration not stated),x,x,x,n[10 µM],n[17.5 µM]
SMILES,GLA inh pH 4.5,HttQ103 aggreg,PKM2 act,HTT cytoprotect,aGal spleen mod
O=Cc1cccc(Br)c1,x,x,x,n,n
CNC(=O)COC(=O)c1ccc(Cl)c(S(=O)(=O)N2CCCC2)c1,n,u,n,2.8µM,n
CCOc1cc([C@@H]2C[C@H]3CN(c4ccccc4)C(=O)[C@]34CCCN24)ccc1OC,n,7.08µM,n,n,n
O=C1CC(Cc2ccccc2)C(=O)N1Cc1ccco1 (configuration not stated),n,n,28.2µM,n,n
Cc1ccccc1N1C(=O)CC(Sc2nnc(-c3ccccc3)o2)C1=O (configuration not stated),n,22.4µM,n,n,n
CCCSc1ccccc1C(=O)N1CCN(C(=O)c2ccco2)CC1,x,x,n,x,x
O=C(O)CCC1CCCC1,x,x,x,x,n
Cn1nc(C(F)(F)F)c(C#N)c1N1CCN(c2ccccc2)CC1,n,1.41µM,n,n,n
CC(C)(C)c1ccc(CSc2nnc(-c3ccccn3)n2Cc2ccco2)cc1,n,14.1µM,n,n,n
Brc1ccc(CSc2nnc(-c3ccccn3)n2Cc2ccco2)cc1,n,n,n,n[0.074 µM],n
CC(C)C[C@@H](CC(=O)N[C@@H](CCCN)CC(=O)N[C@@H]1CCNC[C@H]1C(=O)N[C@H](CC(=O)N[C@@H](CCC(=O)O)CC(=O)O)Cc1ccccc1)NC(=O)[C@@H]1CCCC[C@H]1N,n,x,x,n,n
CCCCCCCCCCCCCCCC[n+]1ccc(C(N)=O)cc1,n,n,n,n[10 µM],n
COc1ccc(-n2c(C)c(C(C)=O)c3cc(OC(C)=O)ccc32)cc1,x,x,n,x,x
O=C(Nc1ccc(N2CCN(C(=O)c3cccs3)CC2)c(Cl)c1)c1ccco1,n,n,n,n[10 µM],n
C[N+](C)(C)[C@@H](C1=CCCC1=O)c1ccccc1,x,x,x,n[10 µM],x
CCCCN(C)C1=CC2=CC(=C(C#N)C#N)CCC2CC1 (configuration not stated),n,0.32µM,n,n[10 µM],n
N#Cc1cc2sc3nnc(-c4ccncc4)n3c2cc1C#N,n,x,n,13µM,n
Cn1c(=O)c(NCCc2ccccc2)c2c3c(cccc31)C(=O)c1ccccc1-2,n,10µM,n,n,n
Cc1occc1-c1nnc(SCCCC(=O)c2ccc(F)cc2)n1C,n,n,25µM,n[0.074 µM],n
COc1ccc(CCN2C(=S)NC3CC2(C)Oc2ccc([N+](=O)[O-])cc23)cc1OC (configuration not stated),n,10µM,n,n,n
CCOC(=O)N1CCC(c2cc(=O)n3[nH]c(-c4ccccc4)cc3n2)CC1,n,n,n,n[10 µM],n
CCOc1c(Br)ccc2c1sc1nc[nH]c(=O)c12,n,11µM,n,n[10 µM],n
CCCCCCCCCCCCCC[n+]1ccc(C)cc1,x,22µM,x,n,x
Cc1cc(NC(=O)c2cccs2)no1,n,n[9.22 µM],n,n[10 µM],n
O=C(CCc1ccccc1)n1nc(-c2ccccc2)nc1NCc1ccco1,n,25µM,n,n[10 µM],n
SMILES,GLA inh pH 4.5,HttQ103 aggreg,PKM2 act,HTT cytoprotect,aGal spleen mod
Cc1ccccc1NC(=O)NNC(=O)c1ccc2ccccc2c1O,x,x,n,x,x
O=[N+]([O-])c1cc(Cl)c2cccnc2c1O,n,u,u,n,n
Cc1cc(N/N=C/c2cccc(Cl)c2)nc(-n2nc(C)cc2C)n1,n,n[9.22 µM],n,n[10 µM],n
Nc1ccc(C(=O)Oc2ccc([N+](=O)[O-])cc2)cc1,n,n[9.22 µM],40µM,n[10 µM],n
COc1ccc(-c2cc(C3CCN(c4cc(Cl)nc(N)n4)CC3)[nH]n2)cc1,n,13µM,n,n,n
C[C@H](NC(=O)CNC(=O)[C@@H](NC(=O)[C@H](Cc1ccccc1)NC(=O)CNC(=O)CNC[C@@H](N)Cc1ccccc1)[C@@H](C)O)C(=O)N[C@@H](CCCN=C(N)N)C(=O)N[C@@H](CCCCN)C(=O)N[C@@H](CO)C(=O)N[C@@H](C)C(=O)N[C@@H](CCCN=C(N)N)C(=O)N[C@@H](CCCCN)C(N)=O,x,x,x,x,n
COc1ccccc1-c1ccc(SCc2ccc([N+](=O)[O-])cc2)nn1,n,n,n,n,n
